The source of these data is PubChem BioAssay.

SMILES strings stand for the structures. Values without a mark were called inactive. Activity calls are given as the source filed them. Rule as the data show it, unless noted: active = inhibition above about 30%; inactive = the rest.

Test [1] concerns the target Nuclear receptor coactivator 3 (Homo sapiens) (UniProt Q9Y6Q9). The test is described as follows: NCOA3 GAL4-fusion reporter inhibition – cell-based, luminescence, quadruplicate, confirmation (AID 588792;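 active = mean inhibition over 43.08%, the solvent-only control mean plus 3 SD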;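 also: 0% = DMSO treated cells and 100% = gossypol at 36 µM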). As to conditions: HEK293 GAL4-SRC3 luciferase reporter, at 3.6 µM, stronger effect = higher value. Background: A reporter such as luciferase makes a cellular process visible.
Test [2] has as its system transactivating tegument protein VP16 (Human herpesvirus 1), Gal4-VP16 luciferase reporter. As to the kind of experiment: repression of VP16-driven luciferase reporter – cell-based, luminescence, high throughput, counter-screen for SRC3 inhibitor project (AID 588794). As to conditions: mammalian cells, at 3.6 µM, stronger effect = higher value.
The target of test [3] is Nuclear receptor coactivator 1 (Homo sapiens) (UniProt Q15788). As to the kind of experiment: NCOA1 GAL4-fusion reporter inhibition – cell-based, luminescence, quadruplicate, confirmation (AID 588820;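 active = mean inhibition above 46.68%, the untreated control wells mean plus 3 SD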;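 also: 0% = DMSO wells and 100% = gossypol 36 µM treated wells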). The conditions noted are these: HEK293 GAL4-SRC1 luciferase reporter, at 3.6 µM, stronger effect = higher value.
Test [4] is described as follows: repression of VP16-driven luciferase reporter – cell-based, luminescence, high throughput, counter-screen for SRC1 inhibitor project (AID 588824; in the data active = inhibition above about 25%). As to conditions: cell-based VP16 transactivation luciferase luminescence; at 3.6 µM; stronger effect = higher value.
Test [5] can be described thus: StAR promoter reporter inhibitors, counter-screen for LRH-1 inverse agonist project, cell-based, luminescence, high throughput (AID 651611; in the data active = inhibition above about 28%). As to conditions: StAR promoter luciferase reporter counterscreen, at 3.6 µM, stronger effect = higher value. Background: The purpose of a counterscreen is to sort out artefacts and off-target activity.
Test [6] addresses Nuclear receptor subfamily 5 group A member 2 (Homo sapiens) (UniProt O00482). As to the kind of experiment: NR5A2 activity suppression in reporter cells – cell-based, luminescence, confirmation (AID 651613; in the data active = inhibition above about 42%;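 also: HEK293T cells co-transfected with LRH-1 and StAR promoter luciferase reporter; 0% = vehicle wells and 100% = parental cells lacking receptor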). As to conditions: cell-based LRH-1 luciferase reporter, inverse agonism; at 3.6 µM; stronger effect = higher value.
Test [7] concerns the target Steroidogenic factor 1 (Homo sapiens) (UniProt Q13285). The test is described as follows: inverse agonism at SF1 nuclear receptor – cell-based, luminescence, high throughput, counter-screen for LRH-1 inverse agonist project (AID 651614; in the data active = inhibition above about 44%;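 also: cells cotransfected with StAR promoter reporter and SF1 expression vector; 0% = vehicle on cells with receptor and 100% = vehicle on cells lacking receptor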). As to conditions: cell-based SF1 luciferase reporter, at 3.6 µM, stronger effect = higher value.
A short description of test [8]: compounds suppressing VP16-driven luciferase signal – cell-based, luminescence, high throughput, counter-screen for LRH-1 inverse agonist project (AID 651615; in the data active = inhibition above about 33%). The conditions noted are these: Gal4-VP16 luciferase reporter cells, at 3.6 µM, stronger effect = higher value.

Chain of Steroidogenic factor 1 (Homo sapiens) (Q13285 whole entry, looked up, the tested form may be a part): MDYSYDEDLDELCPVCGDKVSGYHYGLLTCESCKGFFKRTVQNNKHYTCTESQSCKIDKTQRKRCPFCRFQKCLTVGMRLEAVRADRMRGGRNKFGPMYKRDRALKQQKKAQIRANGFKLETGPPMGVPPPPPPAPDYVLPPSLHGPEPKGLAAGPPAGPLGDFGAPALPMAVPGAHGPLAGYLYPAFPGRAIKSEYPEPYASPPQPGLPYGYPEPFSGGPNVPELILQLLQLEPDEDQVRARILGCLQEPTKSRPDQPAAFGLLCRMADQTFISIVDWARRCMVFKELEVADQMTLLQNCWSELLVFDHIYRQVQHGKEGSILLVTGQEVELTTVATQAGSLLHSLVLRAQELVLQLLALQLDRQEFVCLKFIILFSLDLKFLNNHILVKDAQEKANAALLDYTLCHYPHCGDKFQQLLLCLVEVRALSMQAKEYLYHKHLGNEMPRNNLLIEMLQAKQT
Chain of Nuclear receptor subfamily 5 group A member 2 (Homo sapiens) (O00482 whole entry, looked up): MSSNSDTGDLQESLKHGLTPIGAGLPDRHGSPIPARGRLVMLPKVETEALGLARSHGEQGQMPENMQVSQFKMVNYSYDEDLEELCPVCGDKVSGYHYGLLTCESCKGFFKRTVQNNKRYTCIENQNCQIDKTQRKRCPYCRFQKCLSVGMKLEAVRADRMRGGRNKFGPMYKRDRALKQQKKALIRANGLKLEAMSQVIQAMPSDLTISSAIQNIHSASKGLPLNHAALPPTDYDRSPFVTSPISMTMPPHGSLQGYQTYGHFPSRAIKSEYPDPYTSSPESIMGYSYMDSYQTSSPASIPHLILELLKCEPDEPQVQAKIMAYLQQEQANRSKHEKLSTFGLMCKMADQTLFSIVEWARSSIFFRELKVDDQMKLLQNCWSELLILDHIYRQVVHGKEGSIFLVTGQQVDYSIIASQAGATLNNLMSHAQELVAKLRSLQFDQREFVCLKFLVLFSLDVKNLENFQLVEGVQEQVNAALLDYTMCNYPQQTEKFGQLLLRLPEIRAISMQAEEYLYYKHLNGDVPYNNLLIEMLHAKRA
Chain of Nuclear receptor coactivator 3 (Homo sapiens) (Q9Y6Q9 whole entry, looked up, the tested form may be a part): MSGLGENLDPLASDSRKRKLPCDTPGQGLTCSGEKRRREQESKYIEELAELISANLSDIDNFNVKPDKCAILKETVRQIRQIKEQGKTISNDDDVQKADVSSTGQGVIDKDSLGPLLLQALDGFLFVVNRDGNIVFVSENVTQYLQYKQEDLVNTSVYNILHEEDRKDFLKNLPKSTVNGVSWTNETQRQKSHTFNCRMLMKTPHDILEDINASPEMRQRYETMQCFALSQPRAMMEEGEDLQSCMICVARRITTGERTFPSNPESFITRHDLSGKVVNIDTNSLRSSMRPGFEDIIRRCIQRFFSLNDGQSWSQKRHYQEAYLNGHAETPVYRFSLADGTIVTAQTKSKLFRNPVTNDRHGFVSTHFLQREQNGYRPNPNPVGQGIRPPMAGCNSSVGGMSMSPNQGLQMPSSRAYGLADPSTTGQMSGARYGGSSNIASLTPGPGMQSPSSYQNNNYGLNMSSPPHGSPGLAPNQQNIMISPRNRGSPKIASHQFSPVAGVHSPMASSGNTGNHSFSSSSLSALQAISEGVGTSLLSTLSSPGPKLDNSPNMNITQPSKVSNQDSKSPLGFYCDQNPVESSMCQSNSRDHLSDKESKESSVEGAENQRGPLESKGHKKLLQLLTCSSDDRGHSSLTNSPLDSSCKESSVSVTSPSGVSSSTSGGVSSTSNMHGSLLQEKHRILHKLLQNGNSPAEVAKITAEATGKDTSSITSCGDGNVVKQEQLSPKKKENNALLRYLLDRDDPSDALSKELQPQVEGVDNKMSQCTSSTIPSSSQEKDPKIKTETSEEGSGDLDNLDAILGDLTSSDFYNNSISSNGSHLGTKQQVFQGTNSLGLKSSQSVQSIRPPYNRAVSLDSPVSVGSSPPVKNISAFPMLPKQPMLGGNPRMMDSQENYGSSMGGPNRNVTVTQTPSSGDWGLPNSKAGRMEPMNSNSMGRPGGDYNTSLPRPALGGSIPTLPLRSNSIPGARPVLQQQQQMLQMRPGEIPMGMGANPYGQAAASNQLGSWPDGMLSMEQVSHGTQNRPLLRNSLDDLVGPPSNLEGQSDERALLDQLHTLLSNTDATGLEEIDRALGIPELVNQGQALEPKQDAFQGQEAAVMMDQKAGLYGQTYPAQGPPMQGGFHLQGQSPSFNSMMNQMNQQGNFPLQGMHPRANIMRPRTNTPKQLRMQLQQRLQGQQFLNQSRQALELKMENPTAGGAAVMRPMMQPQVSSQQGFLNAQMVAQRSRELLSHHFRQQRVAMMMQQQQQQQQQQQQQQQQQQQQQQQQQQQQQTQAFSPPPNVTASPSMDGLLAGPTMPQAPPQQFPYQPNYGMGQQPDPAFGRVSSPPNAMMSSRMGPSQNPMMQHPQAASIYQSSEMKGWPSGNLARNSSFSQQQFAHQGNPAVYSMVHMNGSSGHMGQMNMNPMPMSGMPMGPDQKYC
Chain of Nuclear receptor coactivator 1 (Homo sapiens) (Q15788 whole entry, looked up, the tested form may be a part): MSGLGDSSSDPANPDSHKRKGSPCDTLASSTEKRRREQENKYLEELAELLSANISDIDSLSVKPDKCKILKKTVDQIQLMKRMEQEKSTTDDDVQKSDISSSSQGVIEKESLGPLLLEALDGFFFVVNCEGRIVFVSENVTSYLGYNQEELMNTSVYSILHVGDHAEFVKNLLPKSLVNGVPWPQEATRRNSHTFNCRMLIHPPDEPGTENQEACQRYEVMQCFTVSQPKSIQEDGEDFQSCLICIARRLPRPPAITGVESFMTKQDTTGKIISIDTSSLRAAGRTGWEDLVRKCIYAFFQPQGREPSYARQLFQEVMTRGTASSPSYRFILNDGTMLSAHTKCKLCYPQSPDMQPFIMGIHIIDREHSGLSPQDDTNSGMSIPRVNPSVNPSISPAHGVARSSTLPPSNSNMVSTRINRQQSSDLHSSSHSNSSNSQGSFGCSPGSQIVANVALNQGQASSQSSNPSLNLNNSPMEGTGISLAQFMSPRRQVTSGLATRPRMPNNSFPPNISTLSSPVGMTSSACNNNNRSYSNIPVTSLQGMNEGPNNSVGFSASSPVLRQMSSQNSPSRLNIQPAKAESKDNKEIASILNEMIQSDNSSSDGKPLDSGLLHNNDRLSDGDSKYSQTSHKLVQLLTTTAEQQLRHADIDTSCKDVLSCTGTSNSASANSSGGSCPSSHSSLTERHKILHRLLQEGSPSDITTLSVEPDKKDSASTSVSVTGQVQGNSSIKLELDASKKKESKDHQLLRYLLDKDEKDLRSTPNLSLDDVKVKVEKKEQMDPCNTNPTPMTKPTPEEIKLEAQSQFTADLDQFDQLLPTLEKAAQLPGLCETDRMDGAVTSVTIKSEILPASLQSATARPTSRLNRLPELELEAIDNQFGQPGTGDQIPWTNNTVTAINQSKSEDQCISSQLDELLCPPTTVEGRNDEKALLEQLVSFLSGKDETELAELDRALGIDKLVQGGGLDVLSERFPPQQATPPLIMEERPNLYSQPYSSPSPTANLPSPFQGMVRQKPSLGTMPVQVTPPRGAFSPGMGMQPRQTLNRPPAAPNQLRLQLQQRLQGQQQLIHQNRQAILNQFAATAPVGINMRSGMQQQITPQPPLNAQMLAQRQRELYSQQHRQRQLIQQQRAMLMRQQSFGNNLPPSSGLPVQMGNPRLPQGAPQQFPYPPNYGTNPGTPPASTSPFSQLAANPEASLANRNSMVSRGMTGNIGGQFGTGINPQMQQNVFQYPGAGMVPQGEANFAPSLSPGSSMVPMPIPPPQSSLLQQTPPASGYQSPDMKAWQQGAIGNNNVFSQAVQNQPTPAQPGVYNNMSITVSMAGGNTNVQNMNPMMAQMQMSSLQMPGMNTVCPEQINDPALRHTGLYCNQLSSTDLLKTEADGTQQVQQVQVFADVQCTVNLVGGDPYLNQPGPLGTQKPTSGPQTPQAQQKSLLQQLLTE

What is called inhibition is the change of the read-out against control, counted positive when it falls. Take `COc1ccc(NC(=O)c2cc(-c3cc(C)cc(F)c3)n[nH]2)cc1OC`: the inhibition in test [1] is 23.5%; in test [2] it was 44.4% (active); in test [3] it was 15.5%; in test [4], 33.5% (active); in test [5], 39.5% (active); in test [6], 55.6% (active). Moreover, the figures for the inhibition in test [7] and in test [8] were 59.6% (active) and 61.5% (active), respectively.

As for `CCCCCCCCCCn1c2c(c(=N)c3c1CCC3)CCC2`, the inhibition in test [1] is 85.2% (active); in test [2], 89.5% (active); in test [3] it was 57.1% (active); in test [4], 89.7% (active); in test [5] it was 82.1% (active); in test [6], 108% (active). Besides, the inhibition in test [7] was 94.5% (active); in test [8], 95.2% (active).

Consider `Nc1nc2c(nnn2C2CC(O)C(CO)O2)c(=O)[nH]1` (centres undefined), for which the inhibition was 78.7% (active) in test [1]; 13.7% in test [2]; 13.6% in test [3]; 3.11% in test [4]; 51.8% (active) in test [5]; 53.9% (active) in test [6]. Besides, the inhibition is 44.1% (active) in test [7] and 9.15% in test [8].

Regarding `NC(=S)NN=Cc1nccc2ccccc12`, the inhibition in test [1] is 80% (active); in test [2] it was 26.7%; in test [3] it was 58.1% (active); in test [4], 20.9%; in test [5], 74.9% (active); in test [6], 89.8% (active). Besides, the inhibition in test [7] was 79% (active); in test [8], 20.6%.

Regarding `Cc1cc(/C=c2/sc3nc4ccccc4n3c2=O)c(C)n1-c1ccccn1`, the inhibition is 89.7% (active) in test [1]; 87.8% (active) in test [2]; 82.9% (active) in test [3]; 81.6% (active) in test [4]; 86.4% (active) in test [5]; 84.2% (active) in test [6]. The inhibition was 87.4% (active) in test [7] and 78.8% (active) in test [8].

On to `Cn1cc(/C=C/c2cc[n+](C)cc2)c2cc(Cl)ccc21`, for which the inhibition in test [1] was 21.6%; in test [2], 43.1% (active); in test [3] it was 21.5%; in test [4] it was 38.8% (active); in test [5], 47.9% (active); in test [6] it was 81.2% (active). Besides, the inhibition in test [7] is 78.8% (active); in test [8], 73.9% (active).

On to `CC1(C)CC(N2CCN(c3ccccc3)CC2)=CC(=[N+]2CCCC2)C1`, for which the inhibition in test [1] was 23.8%; in test [2], 37.6% (active); in test [3], 2.88%; in test [4] it was 33.1% (active); in test [5], 30% (active); in test [6], 73.2% (active). The inhibition in test [7] is 66.5% (active); in test [8], 63.7% (active).

For the compound `CN(Cc1cnc2nc(N)nc(N)c2n1)c1ccc(C(=O)NC(CCC(=O)O)C(=O)O)cc1C(F)(F)F` (centres undefined), the inhibition in test [1] is 60.4% (active); in test [2], 7.16%; in test [3], 51.9% (active); in test [4], 5.94%; in test [5], 79.6% (active); in test [6] it was 56.4% (active). The inhibition is 49.1% (active) in test [7] and 21.3% in test [8].

For the compound `O=C(Nc1ccc(S(=O)(=O)N2CCCC2)cc1)c1ccc(CN2CCc3ccccc3C2)cc1`, the inhibition in test [1] is 28.1%; in test [2], 56.4% (active); in test [3], 8.79%; in test [4], 56.9% (active); in test [5] it was 51.4% (active); in test [6], 74.5% (active). For the same compound, the inhibition in test [7] was 75.2% (active); in test [8], 68.7% (active).

On to `CCOc1cc(/C=C2\CN(CC)C/C(=C\c3ccc(O)c(OCC)c3)C2=O)ccc1O`, for which the inhibition in test [1] was 65.4% (active); in test [2], 62.4% (active); in test [3], 4.46%; in test [4], 51.8% (active); in test [5], 47.3% (active); in test [6] it was 91.2% (active). For the same compound, the inhibition in test [7] is 87.2% (active); in test [8], 82.6% (active).

For the compound `CCOc1ccc(-n2c(-c3ccc(OC)cc3)c[n+]3c2CCCCC3)cc1`, the inhibition was 46.6% (active) in test [1]; 67.5% (active) in test [2]; 36.2% in test [3]; 63.9% (active) in test [4]; 52.9% (active) in test [5]; 109% (active) in test [6]. The inhibition in test [7] was 83.9% (active); in test [8], 90.3% (active).

For `OC[C@H]1O[C@@H](n2cnc3c(NCc4ccco4)ncnc32)[C@H](O)[C@@H]1O`, the inhibition in test [1] is 58% (active); in test [2], 44.6% (active); in test [3] it was 42.5%; in test [4], 51.8% (active); in test [5] it was 55.1% (active); in test [6], 52.9% (active). In addition, the inhibition in test [7] was 51.4% (active); in test [8], 61.4% (active).

`CC[n+]1c(/C=C/N(C)c2ccccc2)oc2ccccc21`: the inhibition in test [1] is 34.7%; in test [2], 55.8% (active); in test [3], 16.9%; in test [4], 55.2% (active); in test [5], 31.9% (active); in test [6], 82% (active). The values for the inhibition in test [7] and in test [8] were 69% (active) and 73.2% (active), respectively.

As to `CCCCC(=O)NC(c1ccc(Cl)cc1Cl)c1ccc2cccnc2c1O` (centres undefined), the inhibition was 39.4% in test [1]; 24.5% in test [2]; 27.4% in test [3]; 27.2% (active) in test [4]; 64% (active) in test [5]; 82% (active) in test [6]. In addition, the results for the inhibition in test [7] and in test [8] were 60.9% (active) and 71.7% (active), respectively.

Consider `CCN1CCS/C1=C\C=C\C1=[N+](CC)CCS1`, for which the inhibition in test [1] is 22.6%; in test [2], 44.8% (active); in test [3], 4.06%; in test [4] it was 50.1% (active); in test [5] it was 32.9% (active); in test [6], 77% (active). Also, the inhibition is 79% (active) in test [7] and 69.2% (active) in test [8].

`O=C(NCc1ccco1)c1cccc(NC(=O)c2ccccc2)c1`: the inhibition in test [1] is 23.4%; in test [2], 52.9% (active); in test [3], 33.7%; in test [4], 53.1% (active); in test [5], 58.8% (active); in test [6], 65.6% (active). For the same compound, the inhibition in test [7] was 66% (active); in test [8], 69.5% (active).

With `CN(Cc1ccccc1)C1=CC(=[N+]2CCCC2)CC(C)(C)C1`, the inhibition in test [1] was 64.6% (active); in test [2] it was 67.9% (active); in test [3] it was 7.51%; in test [4], 63.1% (active); in test [5] it was 44.2% (active); in test [6], 109% (active). The inhibition was 79.9% (active) in test [7] and 89.6% (active) in test [8].

With `COC1C=CC=C(C)C(=O)NC2=CC(=O)C(N)=C(CC(C)CC(OC)C(O)C(C)C=C(C)C1OC(N)=O)C2=O` (centres undefined), the inhibition was 78.9% (active) in test [1]; 81.6% (active) in test [2]; 18.4% in test [3]; 82.3% (active) in test [4]; 73.2% (active) in test [5]; 93.7% (active) in test [6]. Besides, the inhibition is 85.5% (active) in test [7] and 85.7% (active) in test [8].
